This note sets out measurements from PubChem BioAssay (Tox21).

For test [1], the target named is Progesterone receptor (Homo sapiens) (UniProt P06401). Put plainly: qHTS assay to identify small molecule agonists of the progesterone receptor (PR) signaling pathway (AID 1346784; calls by dose curve; further: nearly all actives have a fitted effect of over 30% in size). The procedure, abridged: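 Compounds were tested for PR agonism in HEK 293T cells bearing a beta-lactamase gene under UAS control. Treatment lasted 16 hr at 37C; signal came from fluorescence of a FRET substrate.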

Test [2] shares this target. Put plainly: qHTS assay to identify small molecule antagonists of the progesterone receptor (PR) signaling pathway (AID 1346795; active means well fitted inhibition curve with a large enough effect in the signal ratio in the repeat runs, not every such curve was filed as active; the % refers to the signal ratio). The method, boiled down:
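In HEK293T cells bearing the PR-UAS-bla reporter, compound effects on promegestone-driven (1 nM) beta-lactamase expression are assessed after 16 hr using a fluorescent FRET substrate incubated 2 hr at room temperature.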

Test [3] can be described thus: qHTS assay to identify small molecule antagonists of the progesterone receptor (PR) signaling pathway - cell viability counter screen (AID 1346798). Further: nearly all actives have a fitted effect of over 50% in size. Further: potency means the concentration at half of the fitted maximal effect. The procedure, abridged: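 Following a 4 hr attachment, PR-UAS-bla HEK293T cells in charcoal-stripped FBS medium were exposed to compounds with R5020 for 16 hr; CellTiter-Glo was added and luminescence read after 30 min at room temperature.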

Test [4] is described as follows: qHTS assay to identify small molecule antagonists of the TGF-beta/Smad signaling pathway - cell viability counter screen (AID 1346824). Further: nearly all actives have a fitted effect of over 50% in size. The procedure, abridged:
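Cytotoxicity counter-screen run in the same wells as the beta-lactamase Smad reporter read: CellTiter-Glo luminescence after 30 min at room temperature. HEK 293T SBE-bla cells had 5 hr compound exposure at 37 C with TGF-beta1 (0.25 ng/mL stock).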

Test [5] in a line: qHTS assay to identify small molecule agonists of the TGF-beta/Smad signaling pathway - cell viability counter screen (AID 1346829). Further: top concentration of the series differs between compounds; nearly all actives have a fitted effect of over 45% in size. The method, boiled down:
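Luminescence from CellTiter-Glo, read after a 30 min room-temperature incubation, gives cell viability of SBE-bla HEK 293T cells treated 5 hr with compounds at 37 C.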

Test [6] can be described thus: qHTS assay to identify small molecule agonists of the TGF-beta/Smad signaling pathway (AID 1346859; active means well fitted activation curve with a large enough effect in the signal ratio in the repeat runs, not every such curve was filed as active; the % refers to the signal ratio; further: series mostly up to about 77 µM). The procedure, abridged: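 Each well held 4,000 SBE-bla HEK 293T cells incubated overnight before compound addition; 5 hr later the cleavable FRET substrate went on for 2 hr at room temperature, and fluorescence was read at two emissions.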
The target in test [7] is Thyrotropin-releasing hormone receptor (Homo sapiens) (UniProt P34981). Put plainly: qHTS assay to identify small molecule antagonists of the thyrotropin-releasing hormone receptor (TRHR) signaling pathway (AID 1346877; active means well fitted inhibition curve with a large enough effect in the repeat runs, not every such curve was filed as active; further: series mostly up to about 51 µM). The method, boiled down: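 Antagonist mode: after a 5 min room-temperature compound exposure, cells were stimulated with 1 nM (final) TRH. Dye-loaded TRHR-HEK293 cells were used, and calcium-dependent fluorescence was followed for 3 min, with 15-point titrations run in triplicate.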

Test [8] shares this target. Put plainly: qHTS assay to identify small molecule agonists of the thyrotropin-releasing hormone receptor (TRHR) signaling pathway (AID 1346891; calls by dose curve; further: series mostly up to about 58 µM). The method, boiled down:
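Screening of agonists relied on calcium signalling in HEK293 cells expressing human TRHR: dye loading 2 h at 37 °C preceded compound addition and a 3-min fluorescence time course.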

Test [9] in a line: Caspase-3/7 induction in HepG2 cells by small molecules, qHTS assay (AID 1346978). Further: nearly all actives have a fitted effect of over 15% in size. The method, boiled down:
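Caspase-3/7 induction was measured by Caspase-Glo 3/7 luminescence (30 min, room temperature) after a 17 hr compound exposure of wild-type HepG2 cells seeded at 2,000 per well and pre-incubated 5 hr.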

Test [10] in a line: Caspase-3/7 induction in CHO-K1 cells by small molecules, qHTS cell viability counter screen (AID 1346979). Further: nearly all actives have a fitted effect of over 35% in size. Further: potency means the concentration at half of the fitted maximal effect. The method, boiled down: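 CellTiter-Fluor viability check, qHTS format: wild-type CHO-K1, 16hr compound treatment, 1hr reagent incubation, fluorescence read.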
A short description of test [11]: Caspase-3/7 induction in CHO-K1 cells by small molecules, qHTS assay (AID 1346980). Further: nearly all actives have a fitted effect of over 15% in size. The method, boiled down: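 Luminescent Caspase-Glo 3/7 read (30min, room temperature) quantified apoptosis induction. Cells were wild-type CHO-K1, treated with compound for 17hr at 37 C and 5% CO2.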
A short description of test [12]: Caspase-3/7 induction in HepG2 cells by small molecules, qHTS cell viability counter screen (AID 1346981). Further: nearly all actives have a fitted effect of over 30% in size. Further: potency means the concentration at half of the fitted maximal effect. The procedure, abridged: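 CellTiter-Fluor fluorescence measured viability in the same wells used for Caspase-Glo 3/7. HepG2 (wild type) at 2,000 cells/well were pre-incubated 5 hr, dosed, and given reagent at 16 hr, with 1 hr further at 37C.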
Test [13] deals with Nuclear receptor subfamily 1 group I member 2 (Homo sapiens) (UniProt O75469). Put plainly: Human pregnane X receptor (PXR) small molecule agonists, qHTS assay (AID 1346982). Further: nearly all actives have a fitted effect of over 35% in size. Further: potency means the concentration at half of the fitted maximal effect. The procedure, abridged: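 Agonist mode: luminescence from ONE-Glo after 24 h compound exposure at 37C in HepG2 cells carrying hPXR-responsive CYP3A4 luciferase, plated in charcoal-stripped serum medium 5 h beforehand.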

Test [14] concerns the target Nuclear receptor subfamily 1 group I member 2 (Rattus norvegicus) (UniProt Q9R1A7). Put plainly: Rat pregnane X receptor (rPXR) activation by small molecules, qHTS assay (AID 1346983). Further: nearly all actives have a fitted effect of over 20% in size. To be noted: rPXR luciferase reporter cells, One-Glo luminescence, 24 h; max activation: stronger effect = higher value. The procedure, abridged: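 Luminescent readout (One-Glo luciferase, 30 min room temperature) followed 24 hr compound treatment at 37 C of rPXR cells plated 2,000 per well and preincubated 5hr; qHTS format with compounds delivered in DMSO.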

Test [15] has as its target Nuclear receptor subfamily 1 group I member 2 (Homo sapiens) (UniProt O75469). Kind of test: CYP3A4 induction through human pregnane X receptor (PXR) by small molecules, qHTS assay (AID 1346984). Further: nearly all actives have a fitted effect of over 40% in size. The procedure, abridged:
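Read-out is luminescence after One-Glo addition, following a 3 hr, 37C incubation with Luciferin-IPA CYP3A4 substrate (3uM final). Before that, compounds were on DPX-2 cells (HepG2 co-transfected with PXR element plus CYP3A4-promoter luciferase) for 24 hr at 37C.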

Test [16] concerns the target Cytochrome P450 2D6 (Homo sapiens) (UniProt P10635). Kind of test: Cytochrome P450 Family 2 Subfamily D Member 6 (CYP2D6) small molecule antagonists: luciferase reporter qHTS assay (AID 1671196). Further: nearly all actives have a fitted effect of over 50% in size. Further: potency means the concentration at half of the fitted maximal effect. The procedure, abridged:
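CYP2D6 activity was followed as luminescence from its luciferin product after a 1 h NADPH-driven reaction at room temperature. Enzyme-substrate mix and compound were pre-incubated for 10 min, and the signal was read 20 min after adding detection reagent.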

The target of test [17] is Cytochrome P450 2C19 (Homo sapiens) (UniProt P33261). Put plainly: Cytochrome P450 Family 2 Subfamily C Member 19 (CYP2C19) small molecule antagonists: luciferase reporter qHTS assay (AID 1671197). Further: nearly all actives have a fitted effect of over 65% in size. Further: potency means the concentration at half of the fitted maximal effect. The method, boiled down:
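CYP2C19 P450-Glo, 1536-well qHTS. Cpd + enzyme/proluciferin substrate 10 min RT; + NADPH regen, 37C 1 h; stop with luciferin detection reagent, 20 min RT, luminescence (RLU). Pos ctrl ketoconazole.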

Test [18] in a line: Human pregnane X receptor (PXR) small molecule agonists, qHTS cell viability counter screen (AID 1346977). Further: nearly all actives have a fitted effect of over 50% in size. Further: potency means the concentration at half of the fitted maximal effect. The method, boiled down:
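Tox21 qHTS format; PXR-Luc HepG2, 2,000/well, charcoal-stripped FBS 5%. Cpd exposure 24hr. Read: CellTiter-Fluor fluorescence, multiplexed with luciferase.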

Test [19] can be described thus: qHTS assay to identify small molecule agonists of the progesterone receptor (PR) signaling pathway - cell viability counter screen (AID 1346799; calls by dose curve; further: nearly all actives have a fitted effect of over 45% in size). The procedure, abridged: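 Here, 3,000 PR-UAS-bla HEK293T cells per well were treated with compounds for 16 hr after a 6 hr preincubation at 37C and 5% CO2; cell viability is the CellTiter-Glo luminescence signal.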

Unmarked numbers belong to inactive results. Records with an inconclusive call do not appear. The source made the active and inactive calls. Unless noted, the call rests on the fitted dose curve; in most records, active means well fitted curve in the direction sought with a large enough effect in the repeat runs; inconclusive means weak or mixed curves; inactive means no such curve, though single readings can be large; an effect the other way counts as inactive or inconclusive.
On the % scale 0 is the no-effect control and ±100 the full control effect.

Chain of Cytochrome P450 2D6 (Homo sapiens) (P10635 whole entry, looked up): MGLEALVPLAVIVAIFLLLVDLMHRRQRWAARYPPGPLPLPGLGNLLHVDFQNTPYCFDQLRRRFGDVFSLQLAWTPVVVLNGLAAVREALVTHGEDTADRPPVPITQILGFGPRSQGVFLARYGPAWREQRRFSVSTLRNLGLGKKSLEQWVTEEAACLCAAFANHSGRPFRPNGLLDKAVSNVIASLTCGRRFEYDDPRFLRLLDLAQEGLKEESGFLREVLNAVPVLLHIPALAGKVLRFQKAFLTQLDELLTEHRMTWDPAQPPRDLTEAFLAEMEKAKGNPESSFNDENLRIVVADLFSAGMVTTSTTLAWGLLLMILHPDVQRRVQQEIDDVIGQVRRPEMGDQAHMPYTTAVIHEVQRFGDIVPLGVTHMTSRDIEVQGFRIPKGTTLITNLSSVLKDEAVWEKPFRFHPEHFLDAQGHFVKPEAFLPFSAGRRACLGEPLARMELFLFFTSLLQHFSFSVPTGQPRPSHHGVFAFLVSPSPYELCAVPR
Chain of Cytochrome P450 2C19 (Homo sapiens) (P33261 whole entry, looked up): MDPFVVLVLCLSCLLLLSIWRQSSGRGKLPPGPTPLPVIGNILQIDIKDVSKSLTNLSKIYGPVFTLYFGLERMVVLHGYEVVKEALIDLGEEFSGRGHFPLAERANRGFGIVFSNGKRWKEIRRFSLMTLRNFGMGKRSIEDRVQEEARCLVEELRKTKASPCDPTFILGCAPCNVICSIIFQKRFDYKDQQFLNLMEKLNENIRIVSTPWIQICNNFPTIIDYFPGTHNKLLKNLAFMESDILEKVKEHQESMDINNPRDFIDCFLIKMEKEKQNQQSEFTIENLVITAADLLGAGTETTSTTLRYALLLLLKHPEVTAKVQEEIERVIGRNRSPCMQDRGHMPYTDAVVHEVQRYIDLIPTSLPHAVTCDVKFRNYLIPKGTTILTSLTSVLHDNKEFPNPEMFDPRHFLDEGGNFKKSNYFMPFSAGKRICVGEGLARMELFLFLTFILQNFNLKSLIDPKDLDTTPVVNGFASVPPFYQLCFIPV
Chain of Nuclear receptor subfamily 1 group I member 2 (Homo sapiens) (O75469 whole entry, looked up): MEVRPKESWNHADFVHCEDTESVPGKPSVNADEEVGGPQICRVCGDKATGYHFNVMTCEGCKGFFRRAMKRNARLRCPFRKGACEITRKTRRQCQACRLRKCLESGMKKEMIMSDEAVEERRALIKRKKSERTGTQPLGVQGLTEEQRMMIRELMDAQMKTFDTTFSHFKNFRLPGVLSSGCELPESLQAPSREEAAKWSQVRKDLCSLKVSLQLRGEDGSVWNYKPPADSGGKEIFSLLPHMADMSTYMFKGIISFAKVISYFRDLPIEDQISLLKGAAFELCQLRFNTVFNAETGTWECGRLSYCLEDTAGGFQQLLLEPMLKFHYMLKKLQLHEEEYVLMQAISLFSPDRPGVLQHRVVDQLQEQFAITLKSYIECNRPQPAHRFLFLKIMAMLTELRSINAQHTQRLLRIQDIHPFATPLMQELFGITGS
Chain of Nuclear receptor subfamily 1 group I member 2 (Rattus norvegicus) (Q9R1A7 whole entry, looked up): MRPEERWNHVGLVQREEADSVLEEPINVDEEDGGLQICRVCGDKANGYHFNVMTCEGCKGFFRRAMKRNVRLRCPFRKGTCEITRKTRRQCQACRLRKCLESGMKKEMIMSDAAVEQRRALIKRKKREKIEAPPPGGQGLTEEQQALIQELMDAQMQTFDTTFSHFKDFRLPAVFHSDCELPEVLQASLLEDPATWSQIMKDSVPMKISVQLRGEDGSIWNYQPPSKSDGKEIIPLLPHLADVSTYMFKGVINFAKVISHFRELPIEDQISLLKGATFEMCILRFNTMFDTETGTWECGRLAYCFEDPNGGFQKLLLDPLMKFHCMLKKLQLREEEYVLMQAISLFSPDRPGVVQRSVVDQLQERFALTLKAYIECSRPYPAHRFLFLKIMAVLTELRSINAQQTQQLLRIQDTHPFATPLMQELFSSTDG
Chain of Thyrotropin-releasing hormone receptor (Homo sapiens) (P34981 whole entry, looked up): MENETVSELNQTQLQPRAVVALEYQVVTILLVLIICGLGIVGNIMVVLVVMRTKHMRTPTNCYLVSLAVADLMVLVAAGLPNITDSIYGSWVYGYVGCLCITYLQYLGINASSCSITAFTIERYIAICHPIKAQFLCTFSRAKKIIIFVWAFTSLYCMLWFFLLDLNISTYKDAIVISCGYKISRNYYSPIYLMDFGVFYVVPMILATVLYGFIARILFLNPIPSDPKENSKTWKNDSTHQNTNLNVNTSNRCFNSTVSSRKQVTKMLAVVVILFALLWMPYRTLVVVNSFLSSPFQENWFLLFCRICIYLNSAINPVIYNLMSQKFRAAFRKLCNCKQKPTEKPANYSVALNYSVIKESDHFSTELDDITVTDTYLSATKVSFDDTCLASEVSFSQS
Chain of Progesterone receptor (Homo sapiens) (P06401 whole entry, looked up): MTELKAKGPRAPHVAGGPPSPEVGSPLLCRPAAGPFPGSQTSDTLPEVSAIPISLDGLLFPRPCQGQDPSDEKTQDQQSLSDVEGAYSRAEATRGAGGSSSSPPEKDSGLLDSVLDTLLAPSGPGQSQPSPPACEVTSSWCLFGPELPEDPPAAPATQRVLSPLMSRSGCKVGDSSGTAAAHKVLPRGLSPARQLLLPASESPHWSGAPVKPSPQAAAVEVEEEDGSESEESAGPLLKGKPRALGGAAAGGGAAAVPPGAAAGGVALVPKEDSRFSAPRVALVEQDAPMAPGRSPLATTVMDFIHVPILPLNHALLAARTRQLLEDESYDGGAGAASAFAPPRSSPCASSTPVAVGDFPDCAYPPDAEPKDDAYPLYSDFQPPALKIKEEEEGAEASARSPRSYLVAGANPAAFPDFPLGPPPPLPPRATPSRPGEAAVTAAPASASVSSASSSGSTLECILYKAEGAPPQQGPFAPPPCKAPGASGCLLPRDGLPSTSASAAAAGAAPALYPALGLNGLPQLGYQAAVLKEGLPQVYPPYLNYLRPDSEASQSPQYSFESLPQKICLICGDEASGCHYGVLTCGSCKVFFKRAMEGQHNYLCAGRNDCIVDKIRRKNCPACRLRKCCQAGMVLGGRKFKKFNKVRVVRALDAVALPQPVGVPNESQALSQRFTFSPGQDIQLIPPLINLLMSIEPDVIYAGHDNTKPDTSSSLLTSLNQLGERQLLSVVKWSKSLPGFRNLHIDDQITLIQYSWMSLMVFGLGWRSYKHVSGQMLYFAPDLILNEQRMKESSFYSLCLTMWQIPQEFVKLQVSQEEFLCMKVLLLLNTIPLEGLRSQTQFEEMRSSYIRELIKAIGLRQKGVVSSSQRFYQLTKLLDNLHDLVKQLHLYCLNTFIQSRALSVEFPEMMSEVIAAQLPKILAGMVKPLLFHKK

For the compound `Cn1c(=O)c2c(ncn2CC(O)CO)n(C)c1=O` (stereo unspecified), the result in test [1], in test [6], in [7] and in test [9] was inactive. Also, the Potency result in test [2], in [3], in test [4], in test [5], in test [8] and in [10] was “inactive” in each case. In addition, the Potency entry in [11], in test [12], in test [13], in [15], in test [16] and in test [17] was “inactive” each time. Also, the max activation in test [14] was -1.09%.

`CCCCCCCCCO`: the call in test [1], in test [6], in test [7] and in [9] was inactive. For the same compound, the Potency entry in test [2], in test [3], in test [4], in test [5], in test [18] and in test [11] was “inactive” each time. Also, the Potency result in test [12] and in test [13] was “inactive” in each case.

Consider `C=C(C)C(=O)OCCOc1ccccc1`, for which the call in [1], in test [6], in test [7] and in test [9] was inactive. The Potency result in test [2], in test [19], in test [4], in test [5], in test [8] and in test [18] was “inactive” each time. Moreover, the Potency entry in test [10], in test [11], in test [12], in test [13] and in [16] was “inactive” in each case. In addition, in test [17], the Potency was 31.7 µM (active).

`CCCCCCCCCCCCCCCBr`: the compound was called inactive in test [1] and in [6]. Also, the Potency entry in test [2], in test [3], in test [4], in [5], in [18] and in test [10] was “inactive” each time. In addition, the Potency entry in test [11], in [12], in test [13], in test [16] and in [17] was “inactive” each time.

In the case of `NC(N)=N/N=C/c1c(Cl)cccc1Cl`, the call in test [1], in [6], in test [7] and in [9] was inactive. The Potency entry in test [2], in [4], in test [5], in [11], in test [13] and in test [15] was “inactive” each time. The Potency in test [18] is 29.8 µM (active); in test [10], 29.8 µM (active); in test [12], 29.8 µM (active); in test [16], 13.8 µM (active). Besides, in test [14], the max activation was -2.41%.

As for `COc1ccc([C@@H]2Sc3ccccc3N(CCN(C)C)C(=O)[C@@H]2OC(C)=O)cc1`, the compound was classed as inactive in [1], in test [6] and in [9]. Besides, the Potency entry in test [2], in test [4], in [5], in [18], in test [11] and in test [12] was “inactive” each time. Also, the Potency entry in [17] was “inactive”. For the same compound, in [3], the Potency was 21.1 µM (active). For the same compound, the max activation in test [14] is -0.277%.

With `CC(=O)OC/C=C/c1ccccc1`, the outcome in [1], in test [6], in test [7] and in [9] was inactive. Also, the Potency entry in test [2], in [19], in test [4], in test [5], in [8] and in test [10] was “inactive” throughout. Moreover, the Potency entry in test [11], in [12], in [13] and in test [16] was “inactive” in each case.

Regarding `COCCCCCCCCOCCC[Si](C)(O[Si](C)(C)C)O[Si](C)(C)C`, the result in [1], in test [6], in test [7] and in test [9] was inactive. In addition, the Potency result in test [2], in test [4], in test [5], in test [11] and in test [16] was “inactive” in each case. Also, the Potency was 13.7 µM (active) in [10], 12.2 µM (active) in test [13] and 56.4 µM (active) in [17].
